Experimental data from PubChem BioAssay (Tox21).
Results filed as inconclusive are left out. Calls of active or inactive are those of the source. Unless noted, calls follow the shape of the dose curve; as a rule, active = well fitted curve in the direction sought with a large enough effect in the repeat runs; inconclusive = weak or mixed curves; inactive = no such curve, though single readings can be large; an effect the other way counts as inactive or inconclusive.

Tests used:
[1] = qHTS assay to identify small molecule HDAC inhibitors (AID 1259364);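 also: wild-type HCT-116 cells with endogenous class I/II HDAC activity; top concentration of the series differs between compounds; nearly all actives have a fitted effect of over 45% in size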
Method in brief: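 Cells (HCT-116, wild type) are seeded at 1,500 per well, incubated overnight, treated with compound in DMSO for 2 hr, then developed with HDAC-Glo I/II reagent for 30 min at room temperature.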

[2] = qHTS assay to identify small molecule HDAC inhibitors - cell viability counter screen (AID 1259365); also: series mostly up to about 92 µM; nearly all actives have a fitted effect of over 50% in size
Method in brief: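 HCT-116 (wild type), 1,500 cells/well, overnight 37C/5% CO2; compound in DMSO 2hr; CellTiter-Glo 30min RT; luminescence read.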

[3] = qHTS assay to identify small molecule agonists of the sonic hedgehog signaling (Shh) pathway - cell viability counter screen (AID 1259366); also: nearly all actives have a fitted effect of over 50% in size
Method in brief: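 CellTiter-Fluor fluorescence read-out, 1 hr at 37C, added after 23hr compound exposure. Cells: 3T3 Gli1-Luc, an NIH/3T3 clone with stably integrated Gli1-Luc reporter, plated 4hr before compound.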

[4] = qHTS assay to identify small molecule antagonists of the sonic hedgehog signaling (Shh) pathway - cell viability counter screen (AID 1259367); also: nearly all actives have a fitted effect of over 55% in size
Method in brief: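 Tox21 library chemicals were tested on a Gli1-Luc NIH/3T3 clone (2,000 cells/well) stimulated by conditioned medium; viability was quantified as fluorescence from CellTiter-Fluor reagent added at 23 hr.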

[5] = qHTS assay to identify small molecule agonists of the sonic hedgehog signaling (Shh) pathway (AID 1259368; calls by dose curve;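 also: NIH/3T3-derived 3T3Gli1-Luc cells carrying a stable Gli1-driven firefly luciferase reporter; series mostly up to about 92 µM; nearly all actives have a fitted effect of over 15% in size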)
Method in brief: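 Cells of a mouse NIH/3T3 clone stably expressing luciferase under the Gli1 transcriptional response element are exposed to test chemicals for 24 hr at 37 C. Pathway activation is detected as a rise in luminescence.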

[6] = qHTS assay to identify small molecule antagonists of the sonic hedgehog signaling (Shh) pathway (AID 1259369; calls by dose curve; also: nearly all actives have a fitted effect of over 45% in size)
Method in brief: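 Cells are plated and held 4hr at 37 C, compounds (DMSO) are pinned in, conditioned medium is added to stimulate the pathway, and after 24hr luciferase reagent is added for 30min before luminescence is read.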

[7] = molecular target: Estrogen receptor beta (Homo sapiens) (UniProt Q92731); assay: qHTS assay to identify small molecule agonists of the estrogen receptor beta (ER-beta) signaling pathway (AID 1259377; active = well fitted activation curve with a large enough effect in the signal ratio in the repeat runs, not every such curve was filed as active; the % refers to the signal ratio)
Method in brief: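 Beta-lactamase reporter readout: fluorescence of LiveBLAzer B/G FRET substrate after 2 h at room temperature, following 16 h compound treatment of ER-beta-UAS-bla HEK293T cells at 37C in 2% charcoal-stripped FBS medium.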

[8] = molecular target: Estrogen receptor beta (Homo sapiens) (UniProt Q92731); assay: qHTS assay to identify small molecule antagonists of the estrogen receptor beta (ER-beta) signaling pathway (AID 1259378; active = well fitted inhibition curve with a large enough effect in the signal ratio in the repeat runs, not every such curve was filed as active; the % refers to the signal ratio)
Method in brief: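 ER-beta-UAS-bla HEK293T cells in 2% charcoal-stripped FBS medium treated with compound plus 1nM final 17-beta-estradiol for 16 hr at 37C. Beta-lactamase reporter read by FRET substrate fluorescence after 2 hours at room temperature.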

[9] = qHTS assay to identify small molecule agonists of the androgen receptor (AR) signaling pathway in the presence of an antagonist - cell viability counter screen (AID 1259379);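 also: MDA-kb2 human breast cancer cells carrying an MMTV luciferase reporter; series mostly up to about 92 µM; nearly all actives have a fitted effect of over 25% in size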
Method in brief: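 Cytotoxicity is assessed by CellTiter-Fluor in MDA-kb2 cells carrying an MMTV-driven luciferase reporter. Cells receive 3.0uM nilutamide plus compounds at 15 concentrations and incubate 16 hr at 37C without CO2 before fluorescence reading.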

[10] = qHTS assay to identify small molecule agonists of the estrogen receptor beta (ER-beta) signaling pathway - cell viability counter screen (AID 1259380); also: nearly all actives have a fitted effect of over 30% in size
Method in brief: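 Cytotoxicity is measured in parallel with the reporter screen: after 16 hr compound exposure at 37C and a 2 hr LiveBLAzer step, CellTiter-Glo is added to the same ER-beta-UAS-bla HEK293T wells and luminescence read after 30 min.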
% is scaled to controls: 0 for no effect and ±100 for the full control effect.

Chain of Estrogen receptor beta (Homo sapiens) (Q92731 whole entry, looked up): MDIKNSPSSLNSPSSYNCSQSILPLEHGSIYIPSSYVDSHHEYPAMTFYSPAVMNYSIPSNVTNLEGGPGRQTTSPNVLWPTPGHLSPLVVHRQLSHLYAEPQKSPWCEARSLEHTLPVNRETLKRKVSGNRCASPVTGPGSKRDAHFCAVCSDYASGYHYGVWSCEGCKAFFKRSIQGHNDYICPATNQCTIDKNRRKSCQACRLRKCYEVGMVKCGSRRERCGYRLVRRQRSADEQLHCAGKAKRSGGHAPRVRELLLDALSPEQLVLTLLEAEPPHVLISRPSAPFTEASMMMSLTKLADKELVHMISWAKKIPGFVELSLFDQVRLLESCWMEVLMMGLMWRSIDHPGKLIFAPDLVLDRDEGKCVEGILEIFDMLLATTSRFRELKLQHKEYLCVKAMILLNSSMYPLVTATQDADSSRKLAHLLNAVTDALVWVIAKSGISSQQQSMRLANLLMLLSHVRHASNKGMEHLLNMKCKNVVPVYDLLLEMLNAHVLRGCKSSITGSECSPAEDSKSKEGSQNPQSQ

O=C1c2ccccc2-c2ccccc21
inactive: Potency [1] | outcome [2] | Potency [3] | Potency [4] | outcome [5] | Potency [6] | Potency [7] | outcome [8] | Potency [9]

CCCCCCCCCCCCCCCCCCN(C)C
inactive: Potency [1] | outcome [2] | Potency [3] | Potency [4] | outcome [5] | Potency [6] | Potency [7] | outcome [8] | Potency [9] | outcome [10]

CC(C)(CO)[C@@H](O)C(=O)NCCCO
inactive: Potency [1] | outcome [2] | Potency [3] | Potency [4] | outcome [5] | Potency [6] | Potency [7] | outcome [8] | Potency [9]

Cc1ccc(S(=O)(=O)NC(=O)NC2CCCCCCC2)cc1
inactive: Potency [1] | outcome [2] | Potency [3] | Potency [4] | outcome [5] | Potency [6] | Potency [7] | outcome [8] | Potency [9] | outcome [10]

O=C1CC[C@H](C(=O)N2CCCCC2)N1
inactive: Potency [1] | outcome [2] | Potency [3] | Potency [4] | outcome [5] | Potency [6] | Potency [7] | outcome [8] | Potency [9]

O=CO
inactive: activity change, negative = inhibition [1] -0.333% [at 8.39 µM] | activity change, negative = cytotoxicity [2] -1.28% [at 8.39 µM] | viability change, negative = cytotoxic [3] 5.23% [at 8.39 µM] | viability change, negative = cytotoxic [4] 1.7% [at 8.39 µM] | activity change [5] -0.175% [at 8.39 µM] | activity change, negative = inhibition [6] 8.06% [at 8.39 µM]

CCCCCCCCCCC
inactive: Potency [1] | outcome [2] | Potency [3] | Potency [4] | outcome [5] | Potency [6] | Potency [7]

CC(C)c1ccccc1O
inactive: Potency [1] | outcome [2] | Potency [3] | Potency [4] | outcome [5] | Potency [6] | Potency [7] | outcome [8] | Potency [9] | outcome [10]

SCCSCCS
inactive: Potency [1] | outcome [2] | Potency [3] | Potency [4] | outcome [5] | Potency [6] | Potency [7] | outcome [8] | Potency [9] | outcome [10]

CC(=O)Nc1ccc(C)cc1
inactive: Potency [1] | outcome [2] | Potency [3] | Potency [4] | outcome [5] | Potency [6] | Potency [7] | outcome [8] | Potency [9] | outcome [10]

CC(C)COC(=O)/C=C/c1ccccc1
inactive: Potency [1] | outcome [2] | Potency [3] | Potency [4] | outcome [5] | Potency [6] | Potency [7] | outcome [8] | Potency [9] | outcome [10]

COc1ccc(OC)c(NC(=O)CC(C)=O)c1
inactive: Potency [1] | outcome [2] | Potency [3] | Potency [4] | outcome [5] | Potency [6] | Potency [7] | outcome [8] | Potency [9] | outcome [10]

C=COCCOCCOC=C
inactive: Potency [1] | outcome [2] | Potency [3] | Potency [4] | outcome [5] | Potency [6] | Potency [7] | outcome [8] | Potency [9] | outcome [10]

CO[Si](CCCS)(OC)OC
inactive: Potency [1] | outcome [2] | Potency [3] | Potency [4] | outcome [5] | Potency [6] | Potency [7] | Potency [9]

O=C(O)c1ccccc1C(=O)Nc1ccc(S(=O)(=O)Nc2nccs2)cc1
inactive: Potency [1] | outcome [2] | Potency [3] | Potency [4] | outcome [5] | Potency [6] | Potency [7] | Potency [9] | outcome [10]

Nc1ccnc(=O)[nH]1
inactive: Potency [1] | outcome [2] | Potency [3] | Potency [4] | outcome [5] | Potency [6] | Potency [7] | Potency [9] | outcome [10]

Cc1cccc(Nc2ccncc2S(=O)(=O)NC(=O)NC(C)C)c1
inactive: Potency [1] | outcome [2] | Potency [3] | Potency [4] | outcome [5] | Potency [6] | Potency [7] | outcome [8] | outcome [10]

CCOC(=O)CCCCCCCCC(=O)OCC
inactive: Potency [1] | outcome [2] | Potency [3] | Potency [4] | outcome [5] | Potency [6] | outcome [8] | Potency [9] | outcome [10]

O=C1OC(=O)c2cc(Oc3ccc4c(c3)C(=O)OC4=O)ccc21
inactive: Potency [1] | outcome [2] | Potency [3] | Potency [4] | outcome [5] | Potency [6] | outcome [8] | Potency [9]

C=CCOc1cc(Cl)ccc1C(=O)NCCN(CC)CC
inactive: Potency [1] | outcome [2] | Potency [3] | Potency [4] | outcome [5] | Potency [6] | Potency [7] | outcome [8] | Potency [9] | outcome [10]

NC(=O)NNC(N)=O
inactive: Potency [1] | outcome [2] | Potency [3] | Potency [4] | outcome [5] | Potency [6] | Potency [7] | outcome [10]

NS(=O)(=O)c1ccccc1OC(F)(F)F
inactive: Potency [1] | outcome [2] | Potency [3] | Potency [4] | outcome [5] | Potency [6] | Potency [7] | outcome [8] | Potency [9] | outcome [10]

Cc1ccccc1C(=O)N1CC/C(=N\OS(=O)(=O)O)c2ccc(Cl)cc21
inactive: Potency [1] | outcome [2] | Potency [3] | Potency [4] | outcome [5] | Potency [6] | Potency [7] | outcome [8] | Potency [9] | outcome [10]

CCOC(=O)CC#N
inactive: Potency [1] | outcome [2] | Potency [3] | Potency [4] | outcome [5] | Potency [6] | Potency [7] | outcome [10]

CN=C(NC#N)NCCSCc1csc(N=C(N)N)n1
inactive: Potency [1] | outcome [2] | Potency [3] | Potency [4] | outcome [5] | Potency [6] | Potency [7] | Potency [9] | outcome [10]

CCCCC(CC)CNC(=O)CC(C)OC(=O)CCC(=O)O (stereo unspecified)
inactive: Potency [1] | outcome [2] | Potency [3] | Potency [4] | outcome [5] | Potency [6] | Potency [7] | Potency [9] | outcome [10]
